Only some compounds are listed: those with a hit (about 6.5% of all), similar ones and a draw of the others.
HCMV antiviral – inhibitors of human cytomegalovirus; activity change, negative = inhibition, % at 57.5 µM; HFF cells, HCMV-luciferase reporter, 72 h; hits give low values; hit rate 4.5% among 410,000; in the data active = activity change below about -60%; inconclusive = no clear call, values can overlap the other calls; inactive = above about -39%
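Two compound doses tested in HFFs infected with HCMV-luciferase, MOI 1 PFU/cell, 72 h at 37C. Lysate luminescence read with OneGlo; data normalized against buffer-only and 10uM Salinomycin inhibitor controls.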
Vaccinia mCherry – inhibitors of vaccinia virus infection (mCherry reporter signal); Vaccinia virus mCherry reporter infection, fluorescence; Potency, µM (highest dose often 36.5 µM), actives largely listed as inhibitors; hit rate 0.63% among 310,000; AID 720579; calls by dose curve; tested in A549 cells; note: nearly all actives have a fitted effect of over 35% in size
LASV entry inh – Lassa virus entry inhibition; Lassa virus pseudotype entry inhibition, cell reporter; Potency, µM (series often up to 37.9 µM), hits mostly inhibitors; hit rate 1.2% among 300,000; AID 540256; calls by dose curve; tested in HEK293 cells; note: nearly all actives have a fitted effect of over 50% in size
FMDV antiviral – antivirals against foot and mouth disease virus; FMDV antiviral cell-based qHTS; Potency, µM (highest dose often 57.9 µM), usual class: inhibitors; hit rate 1.2% among 410,000; AID 1159524; calls by dose curve; tested in HEK293T cells; note: read-out not given here; nearly all actives have a fitted effect of over 45% in size
MARV entry inh – Marburg virus entry inhibition; Marburg virus pseudotyped entry inhibition, cell reporter; Potency, µM (series often up to 37.8 µM), most hits filed as inhibitors; hit rate 1.8% among 300,000; calls by dose curve; tested in HEK293 cells
Vaccinia Venus – inhibitors of vaccinia virus (Venus reporter). Vaccinia virus Venus reporter expression, fluorescence. Potency, µM (highest dose often 36.5 µM), hits mostly inhibitors. hit rate 0.46% among 330,000; calls by dose curve; tested in A549 cells; note: nearly all actives have a fitted effect of over 30% in size
Numbers stand for hits; – = inactive; ? = inconclusive; · = not tested or not shown.

SMILES	HCMV antiviral	Vaccinia mCherry	LASV entry inh	FMDV antiviral	MARV entry inh	Vaccinia Venus
CCOC(=O)N/N=C1\C[C@@H](O)[C@@H](O)[C@@H]2[C@@H]3C(=O)N(Cc4ccc5c(c4)OCO5)C(=O)[C@@H]3CC[C@@H]12	·	·	·	·	–	·
Cc1ccccc1NC(=O)Cn1c(=O)n(Cc2ccco2)c(=O)c2cccnc21	–	–	·	–	–	–
CCOC(=O)c1ccc2ncc(C(=O)OCC)c(Nc3ccc(N4CCOCC4)cc3)c2c1	?	–	?	?	7.9µM	?
Cc1c(-c2ccccc2)c(-c2ccc(OCCN(C)C)cc2)n2ccccc12	-74	–	?	–	?	–
COc1ccc(NC(=O)CCn2nc(-c3ccccc3OC)c3c(C)cc(C)nc32)cc1	–	?	?	–	–	–
N#C/C(=C\c1cccc(Oc2ccccc2)c1)C(=O)N1CCOCC1	–	–	?	35.5µM	?	–
COc1ccc2c(c1)nc(N)n2Cc1ccccc1	–	–	–	–	?	–
COc1ccc(/C(O)=C2\C(=O)C(=O)N(CCN(C)C)[C@H]2c2cccc(OC)c2OC)cc1	·	·	·	·	–	·
C=C(C)Cn1c(=O)c2c(nc3n2CCN3c2cc(C)cc(C)c2)n(C)c1=O	–	–	?	–	·	–
CC1CC(C)CN(C(=O)c2ccc3c(=O)n(Cc4ccc5c(c4)OCO5)c(=S)[nH]c3c2)C1 (configuration not stated)	-80.6	·	–	–	–	·
CC(Nc1cc(C)cc(C)c1)=[N+](C)CCNS(=O)(=O)c1ccc(Cl)cc1	–	?	–	–	10µM	–
CCOC(=O)c1sc2nc(CC(=O)OC)nc(NCCN(CC)CC)c2c1C	–	–	–	–	?	–
CCCNc1nc2c(c(=O)n(C)c(=O)n2C)n1CCc1ccccc1	-65	·	?	14µM	?	·
CN(C)c1ccc(/C=C/C=C2/C(=O)NC(=O)N(c3ccccc3)C2=O)cc1	-113	–	?	20µM	?	–
C/C(=N\Nc1nc2ccccc2[nH]1)c1ccc2c(c1)OCO2	–	?	?	–	12µM	?
FC(F)(F)c1nc(NCc2cccnc2)c2ccccc2n1	-62	–	–	–	–	–
Cn1c(-c2ccccc2)cc2ccccc21	–	–	–	–	–	–
C[C@@H]1CN([C@H](C)CO)C(=O)CCCn2nncc2CO[C@H]1CN(C)S(=O)(=O)c1cccc(C#N)c1	–	?	·	–	·	5.01µM
COc1ccc(CNC(=O)CCc2c(C)nc3c(c(C)nn3-c3ccccc3)c2C)cc1	–	–	–	?	?	–
COc1cccc(CN2CCOc3ccc(CN4C[C@@H](C)O[C@@H](C)C4)cc3C2)c1OC	·	–	·	–	·	–
COc1cc(=O)n2c(c1C(=O)NCc1ccco1)CCN(Cc1cccc(C(F)(F)F)c1)CC2	·	–	·	–	·	–
C/C(=N\NC(=O)c1ccc(O)cc1)c1ccc2c(c1)Nc1ccccc1S2	–	–	–	–	?	?
Cc1cc(N(C)C)cc(C)c1C=O	·	–	·	·	·	–
O=C(COc1ccc2c(-c3ccccc3)cc(=O)oc2c1)Nc1ccc(CCO)cc1	-68	·	·	?	·	·
C=CCN1c2ccccc2Sc2cnccc21	-67.7	–	·	?	·	–
SMILES	HCMV antiviral	Vaccinia mCherry	LASV entry inh	FMDV antiviral	MARV entry inh	Vaccinia Venus
CC1SC(=S)N(c2ccc(N(C)C)cc2)C1=O (configuration not stated)	-71	11µM	–	–	–	–
CC1(C(=O)NCc2ccccc2)CCC(=O)N1CCCn1ccnc1 (configuration not stated)	-99	–	·	–	·	–
C/C(=N/NC(=O)c1cc(C2CC2)[nH]n1)c1cccs1	–	–	2.6µM	–	10µM	–
COc1ccc(C2CC(=O)N(Cc3ccccc3)c3c2c(C)nn3-c2nc(C)cc(C)n2)c(OC)c1 (configuration not stated)	–	–	–	–	–	–
COc1ccc(N(CC(=O)N2CCN(c3ccccc3)CC2)S(=O)(=O)c2c(C)nn(C)c2C)cc1	–	–	–	–	–	–
CCOC(=O)/C=C/[C@H](CCc1ccccc1)NC(=O)C(F)(F)F	–	·	·	·	·	·
Cc1cc(Cl)ccc1OCC(=O)NCC(c1cccs1)N1CCOCC1 (configuration not stated)	-72.2	–	?	31.6µM	?	–
O=C(Nc1ccc(N2CCOCC2)cc1)c1cnccn1	?	–	2.2µM	–	?	–
COc1cccc(NC(=O)c2ccc3c(O)c(S(=O)(=O)c4ccccc4)c(=O)[nH]c3c2)c1	-63.3	–	–	–	–	–
COc1cc(CN2CCCC(n3cc(C(=O)N4CCCCC4)nn3)C2)cc2c1OCO2 (configuration not stated)	·	–	·	–	·	–
COc1ccc(-c2nc3sc(CCNS(=O)(=O)c4c(C)cc(C)cc4C)c(C)n3n2)cc1	-83	?	–	–	·	?
COc1cc(-c2nc3cnccn3c2Nc2ccc(C)cc2)ccc1O	–	?	?	–	–	–
Cc1ccc2c(c1)-c1ncc(C(=O)c3ccccc3O)cc1CO2	–	–	–	–	–	–
COc1ccc(CNC(=O)Cn2ccc3cc(S(=O)(=O)N4CCCCCC4)ccc32)cc1OC	–	–	–	–	·	–
COC(=O)[C@@H]1Cc2c([nH]c3ccccc23)C(C)(C)N1C(=O)CCl	-99	?	7.9µM	?	7.1µM	?
O=C(NCCc1ccccn1)C1CC12CCN(C(=O)c1ccccc1Cl)CC2 (configuration not stated)	·	–	·	–	·	–
CC1(Cc2cc(Cl)ccc2C(F)(F)F)C(=O)Nc2ccc(-c3ccc(F)c(Cl)c3)cc21 (configuration not stated)	-63	–	·	–	·	–
Cc1ccccc1Nc1c(-c2cccnc2)nc2ccccn12	?	?	·	–	·	–
O=S(=O)(N(Cc1ccccc1)[C@@H](CO)Cc1ccccc1)N(Cc1ccccc1)[C@@H](CO)Cc1ccccc1	–	–	·	–	·	–
Cc1ccc(Nc2c(-c3ccc(C)s3)nc3cccc(C)n23)cc1	·	–	·	·	·	–
O=C(NCc1ccccc1Cl)c1cc2c(s1)-c1ccc(Cl)cc1SC2	–	–	–	–	–	–
c1csc(CCNc2ncnc3sc4c(c23)CCC4)c1	-88.9	–	·	12.6µM	·	?
CCC(C)NCCCOc1cc(Cl)ccc1Cl (configuration not stated)	–	–	?	–	?	–
O=C(Nc1ccccc1F)c1ccc([N+](=O)[O-])s1	?	–	?	–	?	?
Cc1ccc2c(c1)NC(=O)C(CC(=O)NC1CCCCC1C)O2 (configuration not stated)	–	–	–	–	–	–
CCc1cccc(NC(=O)C(CC)n2nc(C)c3sc4ccccc4c3c2=O)c1 (configuration not stated)	–	–	–	–	?	–
Cc1cnc(SCc2ccccn2)nc1C1CCCN(C(=O)c2ccc3[nH]c(C)c(C)c3c2)C1 (configuration not stated)	·	?	·	–	·	–
Cc1cc(N2CCN(C)CC2)nc2ccc(NC(=O)Nc3ccccc3Cl)cc12	-100	–	?	–	·	–
COc1ccccc1OCC(=O)NNc1c2ccccc2nc2ccccc12	-92	·	·	–	·	·
CCN(c1ccc(OC)cc1)S(=O)(=O)c1ccc(-c2ccc(=O)[nH]n2)o1	-64	·	·	–	·	·

Source: PubChem (National Center for Advancing Translational Sciences (NCATS))
